Experiments:
Assay in all cases: PBM binding z-score (relative to random genomic background probes); higher = stronger binding; sequences stand for … in GC…GCGATTGACAGCGTAGAATGAAGG
[1] = tested on: RARb homodimer (NR concentration 270 nM)
In short: (§1)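 Antibodies against each partner of ligand-free nuclear receptor dimers (one per run) detected binding on custom Agilent 4×180K protein-binding microarrays after 1 h incubation. The double-stranded probes had 34-nt variable regions carrying direct-repeat seeds, single-nucleotide variants, half-site ablations and random human genomic background sequences. Binding z-scores, from regression-normalized fluorescence, use the random background probes as reference.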

[2] = tested on: RARg:RXRa (NR concentration 270 nM, RXRa partner concentration 90 nM)
In short: as §1

[3] = tested on: RARg homodimer (NR concentration 270 nM)
In short: as §1

[4] = tested on: RXRa DBDmut IVT, anti-RXR (DBD mutation: RXRa K156A/R161A, NR concentration 90 nM)
In short: as §1

[5] = tested on: RXRa homodimer (NR concentration 180 nM)
In short: as §1

[6] = tested on: THRa:RXRa (NR concentration 90 nM, RXRa partner concentration 90 nM)
In short: as §1

[7] = tested on: THRa homodimer (NR concentration 90 nM)
In short: as §1

[8] = tested on: VDR homodimer (NR concentration 270 nM)
In short: as §1

Sequence	PBM binding z-score [1]	PBM binding z-score [2]	PBM binding z-score [3]	PBM binding z-score [4]	PBM binding z-score [5]	PBM binding z-score [6]	PBM binding z-score [7]	PBM binding z-score [8]
TCAGAGAGGTGAAGGTAACTCAGGTACGCAGTCG	1.34	1.54	1.36	1.31	1.85	2.04	0.401	0.316
ATCTCTAGGTACAAGTTCAGTGAATCCCGAGGAT	1.52	0.997	1.14	1.93	0.729	0.819	0.457	2.83
GCTATGAGTTGAAAGGGCAACCGAATGATTCTCG	2.14	2.06	1.7	1.93	2.78	1.17	-0.184	0.754
AGAATGAGGATACCAAAGATCAGGGAAACGCTTG	-0.727	0.287	0.437	-0.419	0.36	1.5	0.171	-0.61
CATACAGGGTCAGCTAGGACAGAGTAGGGACGGC	3.14	4.21	4.66	1.58	3.74	3.54	1.31	1.19
TCACATAGGTAATACAGGTGAAAGTCGGCATCTA	0.573	0.559	0.535	1.35	1.14	0.928	-0.0751	-0.296
TCTGCTAGGTCCGTTGGTCAGCTAACGAGCTGCC	-0.396	-0.454	-0.542	0.392	-0.5	-0.748	-1.13	-0.592
CGTCATAGTTCAACTAAGGTAACGTAAAGCACGC	2.62	3.44	3.83	2.38	2.7	5.14	1.9	1.51
CGAACTAGGTCAGAATAGGACAGTGAAGGATGAT	2.16	2.58	3.36	0.702	1.3	2.77	0.0202	-0.245
CGTCGAAGTTCAACTAAGGTAACGTAAAGCACGC	2.89	3.53	3.67	3.86	2.69	4.97	2.11	2.88
CGAACTAGGTCATACAGGACAGTGAATACATTGA	2.68	3.77	4.03	2.32	2.68	2.83	1.2	1.57
CCTACTGGGCCAAGATCATTGATCAGTCAAAGCA	-0.51	-0.246	-0.13	-0.666	-0.589	-0.314	-0.633	-0.179
AGTCAAAGTTCATTAGGTAACGTAAGATTCAGCT	3.87	5.26	5.92	4.97	4.52	2.59	0.801	5.43
CGAACTAGGTCATCCGGGACAGTGAATACATTGA	2.87	3.87	4.59	2.41	2.75	3.58	1.84	1.96
ATCGAAAGGTCTAGGTGAGTATAGAGAAAGGGAA	1.12	1.23	1.3	0.133	0.532	0.835	0.338	-0.115
GGAACGAGGGCATTCGAGCTGATAGCATGGCGAT	0.164	0.737	1.2	2.72	0.444	0.7	-0.936	1.53
TCTTGTAGAACAACAGGAGGTTAAGAAAGATCGA	0.958	0.377	0.286	0.511	0.875	0.726	-0.422	-0.182
ACTTACGGGTCAACGATGTTATAGCACGCGTATA	3.01	5.25	5	2.19	5.56	2.76	0.387	1.21
TTACCAAGGTGAGCTGAGGTCGGTGATCCAACTC	1.46	0.608	0.586	-0.659	0.505	4.31	1.25	0.0612

Sequence	PBM binding z-score [1]	PBM binding z-score [2]	PBM binding z-score [3]	PBM binding z-score [4]	PBM binding z-score [5]	PBM binding z-score [6]	PBM binding z-score [7]	PBM binding z-score [8]
GGAACGAGGGCAAATTGATAGCAGAGTTTGATGG	1.18	1.48	1.67	2.21	1	0.906	-0.171	1.31
ACTAGTTGGTCAGATGAGGTCACACACAATTCGG	4.39	3.94	3.9	1.44	4.3	4.8	4.95	4.21
CCTAGTTGGTCAAGATCACACACGCTATAGGTAC	0.785	0.893	1.22	0.493	0.581	0.0913	0.528	0.699
CGTCAAAATTCAAGGTAACGTAACAGAAAGCAGC	0.985	0.175	0.447	-0.0025	0.308	1.64	1.15	0.24
TCGAGTAGGTTACTCGGGGCATTCAGCCAACATA	0.524	0.206	0.191	0.42	0.372	1.76	-0.17	0.557
ACTCGGAGGACAAAGCTCAGAGCTACGCCAGTGA	-0.345	0.103	0.826	0.394	-0.292	0.233	-0.675	-0.243
TCTCGGAGGACACGAAAGCTCAGAGCTCGACATC	0.352	0.462	1.19	0.558	-0.227	1.23	0.151	-0.801
GCAGAAAGGTGAAACGCAGGTAACTCAGGGTGGC	1.55	3.22	1.84	0.00146	2.31	2.25	-0.396	-0.808
CCTACTGGGCCAAGGTCATTAATCAGTCAAAGCA	3.03	3.21	2.99	1.47	2.71	3.1	2.03	3.22
CCTACTGGGCCAAAAAGGACATTGATGCCGATAA	0.641	0.266	0.586	-0.359	-0.202	0.101	-0.447	0.158
TCTTGTAGATCAGCAGGTCAAGAAAGCTGGCCAA	2.13	2.22	1.55	0.289	2.05	1.89	0.0646	0.194
TAGCCTAGGTCATTCAGGGGCCCGTATAGAAAGC	2.42	4.22	3.89	1.39	2.77	3.61	0.839	1.32
TCGAGTAGGTTACCAATGGCGCATTCAGCTTTCT	0.00418	0.036	0.0712	0.461	0.351	-0.246	-0.453	-0.613
CCTAATAGTTGACCATAAGGGCAACCGAAGCTCG	2.04	1.61	1.18	0.375	0.786	2.02	0.988	0.915
CCTACTGGGCCATTCAGAGGTCATTGAGCATATG	4.08	4.6	3.1	0.996	3.54	3.27	1.22	3.44
CCGACTGGGGCAGAAAGGTTCCCATACCATCCGG	0.053	-0.0575	0.0675	-1.16	-0.265	-0.504	-0.737	-0.826
ACAGACAGGCGATGAAGGTAACTCAGGCTATCAT	-0.109	-0.163	0.174	-0.246	-0.0483	0.512	-0.0858	-0.339
CCTTCCGGGTCAAGGTTATAGCACGGGTGGTACG	3.39	4.76	4.46	0.695	4.97	3.73	2.35	1.72
CCTTACGGGTCACTCCAGGTTATGGCATCGGAGT	3.07	4.46	4.54	1.4	4.22	5.16	0.627	1.62

Sequence	PBM binding z-score [1]	PBM binding z-score [2]	PBM binding z-score [3]	PBM binding z-score [4]	PBM binding z-score [5]	PBM binding z-score [6]	PBM binding z-score [7]	PBM binding z-score [8]
GGAACGAGGGCATTCGAGTTGATAGCTTGGCGAT	0.679	1.02	1.33	3.13	0.592	3.17	-0.698	3.03
ACGAGCAGGCCAAGTTTGGGTCACTCAAACAAAG	2.28	2.29	1.45	-0.315	0.708	2.59	1.04	0.234
CATACAGGGTCAGCTAGGCCAGAATAGGGACGGC	3.37	4.33	4.34	1.53	4.26	3.04	1.13	0.805
TCATATAGGTAAAGGTGAAAGACGAACGATATGA	0.974	1.51	1.34	0.604	1.85	1.04	-0.601	-0.0355
GATACAGGGTCAGCTAGAGGCCAGAGTATGGAAA	3.39	6.67	4.67	1.4	4.36	3.08	0.503	0.622
CCTGCTAGGTCATGGTCAGCTAATCTACAGTATG	3.24	4.01	4.52	1.9	2.92	3.06	1.39	0.473
CCTACTGGGCTACGAAAGGTCATTGATTCAGTGA	4.59	4.54	4.54	0.401	5.27	3.44	0.738	2.02
CAAACTATGTCAAGAGGTCAAAGTCCGCTTCCCG	4.59	5.95	5.29	2.09	6.87	3.65	1.79	4.22
CGTGCAAGGTCAATGCTAGGTCAGTGAAAGCATT	4.95	7.96	7.27	3.39	5.44	4.64	2.44	2.89
TCTTGTAGATCAACCGGAGGTTAAGAAAGATCGA	0.462	1.22	0.219	0.651	0.914	1.12	-0.269	-0.0131
CGTCCAAGGTCAGAGAGGTCAGTAAATGCCGAGT	5.22	5.95	7.02	3.45	5.43	4.24	2.87	5.99
TCATATAGGTACAAGGTGAAAGTCGGTGTGGTAA	1.38	0.762	0.453	2.04	1.33	1.91	1.51	0.703
ACTAGCAGGCCAACTTTGGGTCACTCAAACAAAG	2.34	2.46	1.61	-0.27	0.885	2.62	1.19	0.371
CCGACTGGGGCATAAGGTTACCAAAAGCCAGCCC	1.97	1.72	0.905	-0.369	1.3	2.24	1.14	0.0369
CCTGCTTGGTCAATGGTCAGCTAAAGCAGCTCGC	0.507	-0.324	0.0947	0.0969	-0.389	-0.501	-0.238	-0.585
AGAATGAGGTTATACGTAGATTAGGGAAGAAAGT	0.89	1.67	1.05	1.49	2.3	2.27	0.694	1.09
ATATGTAGGTTAAGGGTCCTTCAGGTTGGTTCGC	1.37	1.03	1.09	0.575	1.59	1.15	0.749	1.01
AGTCAAAGTTCATATAGGTAACGTAAGATATGCT	3.55	5.1	5.32	4.83	4.41	2.28	-0.342	5.14
ACAGACAGGTGATGAAGGTAACGCAGGCTATCAT	0.353	0.208	0.319	-0.195	0.253	0.435	-0.159	-0.267

From the supplement of paper PMC6555819
